From PMC7862700, “An all-to-all approach to the identification of sequence-specific readers for epigenetic DNA modifications on cytosine” come the findings set out here.

Assay in all cases: DAPPL (digital affinity profiling via proximity ligation, sequencing); 10 mM Tris-HCl pH 7.5, 50 mM NaCl, 1 mM DTT, 4% glycerol, room temperature, 30 min; GST-TFs on glutathione beads, 16-mer random dsDNA library, 0.1% formaldehyde crosslink after washing; high values mean tight binding
What all share (settings): protein: recombinant; tags: N-terminal GST; dsDNA, one strand shown

One assay has as its target T1, FLI1 (Homo sapiens, UniProt Q01543 1-452).
T1 sequence: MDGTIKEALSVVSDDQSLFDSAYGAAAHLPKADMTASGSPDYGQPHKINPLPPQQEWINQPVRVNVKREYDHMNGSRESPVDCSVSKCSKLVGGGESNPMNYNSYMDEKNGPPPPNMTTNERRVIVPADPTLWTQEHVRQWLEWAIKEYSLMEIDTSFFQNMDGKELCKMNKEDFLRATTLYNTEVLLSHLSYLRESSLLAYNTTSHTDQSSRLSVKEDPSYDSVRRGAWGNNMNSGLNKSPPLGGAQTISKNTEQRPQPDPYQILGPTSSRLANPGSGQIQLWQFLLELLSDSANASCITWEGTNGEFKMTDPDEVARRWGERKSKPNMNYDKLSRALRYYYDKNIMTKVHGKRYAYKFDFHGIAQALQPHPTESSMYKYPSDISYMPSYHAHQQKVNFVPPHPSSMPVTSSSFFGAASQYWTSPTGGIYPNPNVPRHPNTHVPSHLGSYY
In outline:
(§1)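 After expression in yeast as GST fusions, human transcription factors were bound to glutathione beads, DNA-barcoded and mixed with a tag-only sample. The pools were incubated with 200 nmole of a 16-mer random double-stranded DNA library in Tris/NaCl/DTT/glycerol buffer (30 min, room temperature), washed and crosslinked with 0.1% formaldehyde. Proximity ligation with BsaI/T4 ligase ran for 1 h at 37 °C, before PCR amplification and sequencing on an Illumina NextSeq500. Binding signal is a hexamer's read frequency for a factor divided by its frequency for the tag-only sample.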

A further assay addresses T2, ELK1 (Homo sapiens, UniProt P19419 1-428).
T2 sequence: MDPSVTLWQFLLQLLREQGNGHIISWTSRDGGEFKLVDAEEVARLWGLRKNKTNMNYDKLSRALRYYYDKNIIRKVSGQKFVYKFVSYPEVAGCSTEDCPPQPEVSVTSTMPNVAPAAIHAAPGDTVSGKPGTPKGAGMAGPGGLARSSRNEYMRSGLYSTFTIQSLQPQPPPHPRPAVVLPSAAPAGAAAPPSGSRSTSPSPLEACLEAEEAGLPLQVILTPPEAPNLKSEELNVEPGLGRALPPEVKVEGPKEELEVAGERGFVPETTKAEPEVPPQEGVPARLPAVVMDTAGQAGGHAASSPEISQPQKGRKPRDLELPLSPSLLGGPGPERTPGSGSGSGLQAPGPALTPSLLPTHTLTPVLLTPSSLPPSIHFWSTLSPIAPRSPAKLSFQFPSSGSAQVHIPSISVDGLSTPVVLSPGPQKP
The gist of the method:
as §1

The target in another assay is T3, GABPA (Homo sapiens, UniProt Q06546 1-454).
T3 sequence: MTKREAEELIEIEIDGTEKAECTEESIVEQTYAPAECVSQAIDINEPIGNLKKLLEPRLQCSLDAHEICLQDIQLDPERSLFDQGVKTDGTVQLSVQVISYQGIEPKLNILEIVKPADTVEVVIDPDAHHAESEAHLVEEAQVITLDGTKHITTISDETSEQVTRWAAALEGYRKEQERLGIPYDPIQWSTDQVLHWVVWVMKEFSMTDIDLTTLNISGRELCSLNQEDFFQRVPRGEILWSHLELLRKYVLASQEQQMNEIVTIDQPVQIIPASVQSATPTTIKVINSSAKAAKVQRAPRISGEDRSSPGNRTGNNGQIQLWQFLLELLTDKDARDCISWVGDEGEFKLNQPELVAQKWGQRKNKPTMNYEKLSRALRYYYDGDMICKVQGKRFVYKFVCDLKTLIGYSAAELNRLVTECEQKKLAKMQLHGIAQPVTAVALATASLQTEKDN
In outline: as §1

In the next assay the target is T4, ERG (Homo sapiens, UniProt P11308 1-479).
T4 sequence: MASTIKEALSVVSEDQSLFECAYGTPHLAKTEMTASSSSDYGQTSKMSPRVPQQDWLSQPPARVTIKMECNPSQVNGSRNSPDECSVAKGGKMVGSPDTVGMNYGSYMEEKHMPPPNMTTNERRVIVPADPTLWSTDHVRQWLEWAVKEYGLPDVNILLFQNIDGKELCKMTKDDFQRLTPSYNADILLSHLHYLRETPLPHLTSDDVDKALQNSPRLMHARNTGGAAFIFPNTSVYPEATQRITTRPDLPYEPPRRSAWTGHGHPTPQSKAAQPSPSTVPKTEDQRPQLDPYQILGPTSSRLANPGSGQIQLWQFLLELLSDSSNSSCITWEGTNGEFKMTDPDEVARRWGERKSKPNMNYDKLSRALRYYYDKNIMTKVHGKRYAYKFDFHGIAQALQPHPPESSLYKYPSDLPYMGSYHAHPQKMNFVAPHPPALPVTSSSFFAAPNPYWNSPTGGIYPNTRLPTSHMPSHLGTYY
In outline: as §1

A further assay has as its target ELF1 (Homo sapiens, UniProt P32519 1-619). In outline:
as §1

A further assay concerns the target T5, EHF (Homo sapiens, UniProt Q9NZC4 1-300).
T5 sequence: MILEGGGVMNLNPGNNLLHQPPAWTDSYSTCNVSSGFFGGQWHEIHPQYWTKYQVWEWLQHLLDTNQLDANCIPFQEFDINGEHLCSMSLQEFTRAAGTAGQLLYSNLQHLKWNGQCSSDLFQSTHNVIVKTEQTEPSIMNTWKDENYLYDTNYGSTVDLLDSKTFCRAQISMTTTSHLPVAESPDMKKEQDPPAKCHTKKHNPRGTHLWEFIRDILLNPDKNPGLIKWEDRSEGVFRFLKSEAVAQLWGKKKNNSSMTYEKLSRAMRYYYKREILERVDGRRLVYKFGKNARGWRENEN
The gist of the method:
as §1

For the next assay, the target named is SPI1 (Homo sapiens, UniProt P17947 1-270). In outline: as §1
A further assay deals with T6, ELK3 (Homo sapiens, UniProt P41970 1-407).
T6 sequence: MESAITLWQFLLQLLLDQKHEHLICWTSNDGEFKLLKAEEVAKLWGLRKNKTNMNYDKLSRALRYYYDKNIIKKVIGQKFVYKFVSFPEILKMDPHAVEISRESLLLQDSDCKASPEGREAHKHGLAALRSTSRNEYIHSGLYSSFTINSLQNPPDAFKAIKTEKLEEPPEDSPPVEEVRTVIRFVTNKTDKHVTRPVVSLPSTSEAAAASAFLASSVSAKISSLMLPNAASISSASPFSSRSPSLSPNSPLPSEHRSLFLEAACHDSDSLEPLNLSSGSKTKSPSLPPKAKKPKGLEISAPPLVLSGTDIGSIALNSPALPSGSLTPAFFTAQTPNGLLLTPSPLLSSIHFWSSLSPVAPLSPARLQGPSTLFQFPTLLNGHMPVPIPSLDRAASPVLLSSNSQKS
In outline:
as §1

In another assay the target is T7, FEV (Homo sapiens, UniProt Q99581 1-238).
T7 sequence: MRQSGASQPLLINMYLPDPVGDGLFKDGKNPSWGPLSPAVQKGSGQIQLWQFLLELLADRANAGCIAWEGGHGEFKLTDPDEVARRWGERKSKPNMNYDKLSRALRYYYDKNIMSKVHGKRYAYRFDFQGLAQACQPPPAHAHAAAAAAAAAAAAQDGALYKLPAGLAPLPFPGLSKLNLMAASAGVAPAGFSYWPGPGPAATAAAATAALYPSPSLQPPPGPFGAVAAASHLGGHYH
In outline: as §1

The target of another assay is ETV5 (Homo sapiens, UniProt P41161 1-510). The gist of the method:
as §1

The target in the next assay is T8, SPIC (Homo sapiens, UniProt Q8N5J4 1-248).
T8 sequence: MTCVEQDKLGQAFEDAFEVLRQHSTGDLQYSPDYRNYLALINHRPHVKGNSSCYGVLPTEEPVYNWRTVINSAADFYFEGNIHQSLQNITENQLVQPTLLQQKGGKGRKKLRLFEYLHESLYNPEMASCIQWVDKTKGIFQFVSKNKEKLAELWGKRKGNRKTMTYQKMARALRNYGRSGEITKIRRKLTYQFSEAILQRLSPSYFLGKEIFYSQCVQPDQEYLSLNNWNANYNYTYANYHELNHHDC
The gist of the method:
as §1

The next assay concerns the target ELF4 (Homo sapiens, UniProt Q99607 1-663). In outline: as §1
For the next assay, the target named is T9, ERF (Homo sapiens, UniProt P50548 1-548).
T9 sequence: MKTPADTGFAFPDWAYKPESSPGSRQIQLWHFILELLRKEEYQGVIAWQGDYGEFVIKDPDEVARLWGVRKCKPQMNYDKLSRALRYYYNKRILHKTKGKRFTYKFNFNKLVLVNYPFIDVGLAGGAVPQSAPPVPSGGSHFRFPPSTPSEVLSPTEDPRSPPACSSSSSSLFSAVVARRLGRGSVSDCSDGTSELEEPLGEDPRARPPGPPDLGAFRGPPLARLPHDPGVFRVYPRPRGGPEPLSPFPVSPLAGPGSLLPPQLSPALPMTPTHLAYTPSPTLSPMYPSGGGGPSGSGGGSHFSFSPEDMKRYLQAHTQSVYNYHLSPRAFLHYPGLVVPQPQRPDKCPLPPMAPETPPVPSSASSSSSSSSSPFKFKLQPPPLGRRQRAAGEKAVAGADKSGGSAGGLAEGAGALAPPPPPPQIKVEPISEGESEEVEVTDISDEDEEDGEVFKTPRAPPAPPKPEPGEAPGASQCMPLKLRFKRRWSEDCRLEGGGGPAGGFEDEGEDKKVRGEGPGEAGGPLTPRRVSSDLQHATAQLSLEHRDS
The gist of the method:
as §1

A further assay concerns the target T10, ETS2 (Homo sapiens, UniProt P15036 1-469).
T10 sequence: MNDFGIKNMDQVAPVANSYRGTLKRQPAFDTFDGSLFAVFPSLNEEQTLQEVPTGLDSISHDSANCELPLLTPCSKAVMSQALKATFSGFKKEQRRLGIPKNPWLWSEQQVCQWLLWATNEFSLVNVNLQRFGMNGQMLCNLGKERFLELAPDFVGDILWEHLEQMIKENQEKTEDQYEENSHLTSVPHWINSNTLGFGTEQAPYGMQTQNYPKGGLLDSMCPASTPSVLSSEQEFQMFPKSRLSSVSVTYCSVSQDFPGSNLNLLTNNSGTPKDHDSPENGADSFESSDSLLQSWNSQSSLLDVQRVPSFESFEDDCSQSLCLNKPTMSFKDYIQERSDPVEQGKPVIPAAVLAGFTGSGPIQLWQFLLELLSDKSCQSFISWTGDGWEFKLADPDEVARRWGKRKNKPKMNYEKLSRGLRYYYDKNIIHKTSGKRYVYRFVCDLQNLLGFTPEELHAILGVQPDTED
In outline: as §1

For the next assay, the target named is T11, ELF5 (Homo sapiens, UniProt Q9UKW6-2 1-255).
T11 sequence: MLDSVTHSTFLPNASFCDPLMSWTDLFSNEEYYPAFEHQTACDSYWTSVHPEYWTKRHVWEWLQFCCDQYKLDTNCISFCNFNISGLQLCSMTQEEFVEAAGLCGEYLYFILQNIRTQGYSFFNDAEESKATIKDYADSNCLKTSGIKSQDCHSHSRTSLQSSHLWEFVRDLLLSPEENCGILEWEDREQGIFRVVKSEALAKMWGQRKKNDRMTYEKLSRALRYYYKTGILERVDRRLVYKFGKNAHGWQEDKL
The gist of the method:
as §1

For another assay, the target named is T12, ETV3 (Homo sapiens, UniProt P41162-2 1-143).
T12 sequence: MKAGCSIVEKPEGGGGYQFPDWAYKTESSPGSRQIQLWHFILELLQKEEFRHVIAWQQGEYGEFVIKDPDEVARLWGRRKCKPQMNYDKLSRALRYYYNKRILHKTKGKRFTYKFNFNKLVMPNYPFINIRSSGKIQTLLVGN
In outline:
as §1

The target in a further assay is ETV6 (Homo sapiens, UniProt P41212 1-452). In outline: as §1
ETV6, sequence (P41212 whole entry): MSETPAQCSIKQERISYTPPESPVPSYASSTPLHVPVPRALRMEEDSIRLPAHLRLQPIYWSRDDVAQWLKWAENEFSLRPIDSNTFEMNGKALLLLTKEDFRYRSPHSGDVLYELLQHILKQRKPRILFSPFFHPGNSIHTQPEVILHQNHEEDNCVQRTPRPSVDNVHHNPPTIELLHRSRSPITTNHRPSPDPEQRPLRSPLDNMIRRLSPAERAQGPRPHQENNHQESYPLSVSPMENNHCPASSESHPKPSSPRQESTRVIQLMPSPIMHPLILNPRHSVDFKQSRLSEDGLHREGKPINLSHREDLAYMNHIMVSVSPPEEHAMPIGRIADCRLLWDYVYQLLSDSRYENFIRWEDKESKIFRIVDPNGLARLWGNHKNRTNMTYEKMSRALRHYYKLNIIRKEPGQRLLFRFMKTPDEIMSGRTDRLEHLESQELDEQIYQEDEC

ELF1, sequence (P32519 whole entry): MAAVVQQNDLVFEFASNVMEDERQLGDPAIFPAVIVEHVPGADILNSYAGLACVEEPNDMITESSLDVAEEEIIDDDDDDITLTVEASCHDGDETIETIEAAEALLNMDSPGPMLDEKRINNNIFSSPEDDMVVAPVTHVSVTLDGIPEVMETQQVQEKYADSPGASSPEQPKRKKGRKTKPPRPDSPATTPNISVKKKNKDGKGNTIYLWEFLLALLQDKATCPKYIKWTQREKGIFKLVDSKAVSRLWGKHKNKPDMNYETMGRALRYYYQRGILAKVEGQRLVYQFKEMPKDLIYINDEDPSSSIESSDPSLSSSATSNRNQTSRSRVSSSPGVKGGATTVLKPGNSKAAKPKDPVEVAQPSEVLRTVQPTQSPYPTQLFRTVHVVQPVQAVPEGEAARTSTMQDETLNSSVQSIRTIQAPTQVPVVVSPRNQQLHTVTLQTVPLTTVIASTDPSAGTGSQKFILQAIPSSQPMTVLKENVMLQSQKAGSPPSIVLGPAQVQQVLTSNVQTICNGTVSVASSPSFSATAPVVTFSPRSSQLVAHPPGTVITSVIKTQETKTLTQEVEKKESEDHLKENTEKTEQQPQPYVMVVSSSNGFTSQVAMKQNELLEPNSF
ETV5, sequence (P41161 whole entry): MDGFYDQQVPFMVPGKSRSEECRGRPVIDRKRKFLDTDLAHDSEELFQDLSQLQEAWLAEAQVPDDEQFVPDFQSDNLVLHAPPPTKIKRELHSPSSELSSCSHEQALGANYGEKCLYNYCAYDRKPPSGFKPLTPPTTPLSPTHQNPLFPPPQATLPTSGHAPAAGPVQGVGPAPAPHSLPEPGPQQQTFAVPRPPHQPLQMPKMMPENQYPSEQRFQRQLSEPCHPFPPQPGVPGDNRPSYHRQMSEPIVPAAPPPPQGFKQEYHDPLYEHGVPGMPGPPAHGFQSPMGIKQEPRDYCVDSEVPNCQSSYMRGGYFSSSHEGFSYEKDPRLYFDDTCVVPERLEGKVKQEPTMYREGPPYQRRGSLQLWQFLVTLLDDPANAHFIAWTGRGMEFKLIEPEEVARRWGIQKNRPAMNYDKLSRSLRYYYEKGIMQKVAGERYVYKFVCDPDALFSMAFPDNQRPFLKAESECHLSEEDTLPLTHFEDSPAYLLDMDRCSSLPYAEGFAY
ELF4, sequence (Q99607 whole entry): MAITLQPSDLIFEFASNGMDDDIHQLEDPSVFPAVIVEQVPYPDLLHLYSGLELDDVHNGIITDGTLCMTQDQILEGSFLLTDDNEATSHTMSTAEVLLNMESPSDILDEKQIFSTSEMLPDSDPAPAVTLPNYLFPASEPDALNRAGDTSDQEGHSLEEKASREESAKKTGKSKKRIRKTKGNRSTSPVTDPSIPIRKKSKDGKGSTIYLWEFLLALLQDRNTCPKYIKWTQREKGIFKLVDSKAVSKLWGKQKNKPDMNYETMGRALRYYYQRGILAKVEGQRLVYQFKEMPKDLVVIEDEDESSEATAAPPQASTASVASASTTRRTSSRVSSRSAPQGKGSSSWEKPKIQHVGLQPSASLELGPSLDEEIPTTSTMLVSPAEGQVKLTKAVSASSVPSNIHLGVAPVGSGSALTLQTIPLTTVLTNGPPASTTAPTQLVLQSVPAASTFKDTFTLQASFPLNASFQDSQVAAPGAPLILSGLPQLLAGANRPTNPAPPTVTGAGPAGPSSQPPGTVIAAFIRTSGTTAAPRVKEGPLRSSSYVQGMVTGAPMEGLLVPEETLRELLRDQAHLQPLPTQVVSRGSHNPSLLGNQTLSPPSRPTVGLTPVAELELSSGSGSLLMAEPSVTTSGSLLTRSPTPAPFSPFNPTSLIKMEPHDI

As to CCATGC, the binding signal was 1.04 fold enrichment (6-mer frequency, TF over GST control) with FLI1; 1.1 fold enrichment (6-mer frequency, TF over GST control) in the assay with ELK1; 1.09 fold enrichment (6-mer frequency, TF over GST control) in the assay with GABPA; 1.09 fold enrichment (6-mer frequency, TF over GST control) in the assay with ERG; 1.13 fold enrichment (6-mer frequency, TF over GST control) in the assay with ELF1; 1.15 fold enrichment (6-mer frequency, TF over GST control) with EHF. Also, the binding signal was 1.01 fold enrichment (6-mer frequency, TF over GST control) with SPI1; 1.04 fold enrichment (6-mer frequency, TF over GST control) with ELK3; 1.1 fold enrichment (6-mer frequency, TF over GST control) with FEV; 1.11 fold enrichment (6-mer frequency, TF over GST control) with ETV5; 1 fold enrichment (6-mer frequency, TF over GST control) with SPIC; 1.08 fold enrichment (6-mer frequency, TF over GST control) with ELF4. Moreover, the binding signal with ERF was 1.01 fold enrichment (6-mer frequency, TF over GST control); with ETS2 it was 1.03 fold enrichment (6-mer frequency, TF over GST control); in the assay with ELF5, 1.03 fold enrichment (6-mer frequency, TF over GST control); with ETV3 it was 1.12 fold enrichment (6-mer frequency, TF over GST control); in the assay with ETV6 it was 1.12 fold enrichment (6-mer frequency, TF over GST control).
